Bioassay records as filed in PubChem BioAssay.
In the library only some 19% were active in any assay of this set; here they are far more common.
ELG1 DNA repair: qHTS screen for small molecules that inhibit ELG1-dependent DNA repair in human embryonic kidney (HEK293T) cells expressing luciferase-tagged ELG1; hit rate 2.3% among 330,000; Potency, µM (doses to about 46.1 µM), for inactives: top-dose activity change, negative = inhibition, hits mostly inhibitors; AID 504467, 2011; HEK293T ELG1-luciferase reporter, luminescence, 16 h; DNA damage induced by 5-fluorouridine; note: potency is the fitted concentration of half-maximal effect; nearly all actives have a fitted effect of over 55% in size
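Luminescence from the luciferase reporter, measured 30 min after ONE-Glo reagent at room temperature, was the read-out. Beforehand, 2,000 cells per well were exposed for 16 hr at 37 °C to 5-fluorouridine together with compound or vehicle.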
IL-1B inflam inh: qHTS for Inhibitors of Inflammasome Signaling: IL-1-beta AlphaLISA Primary Screen; activity change, % at 57.5 µM; THP-1 LPS/ATP IL-1B secretion, AlphaLISA, 16 h; stronger effect = lower value; AID 743279, 2014; hit rate 4.7% among 360,000; in the data active = activity change below about -50%; inconclusive = mostly about -30% to -49%
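THP-1 cells pretreated 1 hr with compounds (up to 57.5 uM final), then stimulated with LPS (250 ng/mL final) plus ATP (1.25 mM final); secreted IL-1B measured by AlphaLISA after 16 hr, decreased signal indicating inhibition.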
TDP1 cell CPT: qHTS for Inhibitors of human tyrosyl-DNA phosphodiesterase 1 (TDP1): qHTS in cells in presence of CPT; chicken DT40 Tdp1-/-;hTDP1 cells + 20 nM CPT, ATP luminescence, 48 h; Potency, µM (titrated, usually from 46.2 µM), inactives show at the highest dose activity change, negative = growth inhibition, actives largely listed as inhibitors; hit rate 12% among 420,000; note: potency is the fitted concentration of half-maximal effect; nearly all actives have a fitted effect of over 55% in size
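Chicken DT40 Tdp1-/- cells complemented with human TDP1, 400 cells/well, exposed to compounds plus 20 nM camptothecin for at least 48 h at 37 C; viability read as ATP content by CellTiter-Glo luminescence.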
DT40 TDP1 no CPT: qHTS for Inhibitors of human tyrosyl-DNA phosphodiesterase 1 (TDP1): qHTS in cells in absence of CPT; DT40 Tdp1-/- hTDP1 cells, no CPT, ATP luminescence, 48 h; Potency, µM (titrated, usually from 46.2 µM), for inactives: at the top dose activity change, negative = growth inhibition, actives largely listed as inhibitors; hit rate 15% among 420,000; AID 686978, 2013; note: potency is the fitted concentration of half-maximal effect; nearly all actives have a fitted effect of over 55% in size
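DT40 Tdp1-/-;hTDP1 cells, no CPT (DMSO vehicle only), 400 cells/well; compounds pin-transferred; ≥48 hr, 37 °C; CellTiter-Glo 30 min RT dark, luminescence read.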
Giardia killer: Small Molecules that selectively kill Giardia lamblia: qHTS | Giardia lamblia trophozoite viability | hit rate 0.15% among 340,000 | activity change, % at 7.66 µM, hits read low; in the data active = activity change below about -80%; inconclusive = between about -30% and that limit;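 note: parasites exposed to compound for two days anaerobically before the ATP read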
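ATP-content bioluminescence gauges trophozoite survival. Cells (100/well) receive compound and incubate anaerobically for 48 hrs at 37 deg C; detection reagent follows for 15-30 min at room temperature.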
TDP1 inh: qHTS Assay for Inhibitors of Tyrosyl-DNA Phosphodiesterase (TDP1). Tyrosyl-DNA phosphodiesterase 1 (Homo sapiens), Q9NUW8. Potency, µM (highest dose often 130 µM), for the others: at the top dose activity change, negative = inhibition, usual class: inhibitors. AID 485290, 2010. hit rate 0.28% among 350,000. recombinant TDP1, AlphaScreen DNA substrate cleavage; note: potency is the fitted concentration of half-maximal effect; nearly all actives have a fitted effect of over 40% in size
Target sequence (Q9NUW8 whole entry, looked up): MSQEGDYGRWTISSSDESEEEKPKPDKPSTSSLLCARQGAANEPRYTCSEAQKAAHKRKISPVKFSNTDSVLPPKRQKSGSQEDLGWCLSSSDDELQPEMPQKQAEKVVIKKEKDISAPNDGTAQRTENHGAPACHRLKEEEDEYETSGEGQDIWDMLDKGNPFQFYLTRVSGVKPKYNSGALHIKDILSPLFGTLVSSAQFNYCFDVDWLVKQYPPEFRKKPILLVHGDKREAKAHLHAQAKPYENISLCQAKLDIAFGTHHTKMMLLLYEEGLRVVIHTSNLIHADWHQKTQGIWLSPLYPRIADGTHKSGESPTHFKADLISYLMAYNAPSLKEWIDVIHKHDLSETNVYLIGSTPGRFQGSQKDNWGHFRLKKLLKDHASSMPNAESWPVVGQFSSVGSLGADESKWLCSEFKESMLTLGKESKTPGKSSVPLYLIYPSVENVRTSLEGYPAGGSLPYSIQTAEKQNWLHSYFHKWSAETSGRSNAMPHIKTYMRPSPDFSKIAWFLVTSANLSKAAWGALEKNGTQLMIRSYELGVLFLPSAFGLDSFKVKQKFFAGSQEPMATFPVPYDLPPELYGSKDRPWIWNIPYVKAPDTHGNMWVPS
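Enzyme-compound mixtures sat 15 min at room temperature, followed by a 5 min reaction with 15 nM final substrate and 10 min with AlphaScreen beads. Recombinant human Tdp1 was used at 1 nM final.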
The depositor's hits bear a star; ? = inconclusive; nt = no result given; ! = not active in a repeat; [ ] = dose if it differs, or a comment. Unless noted, calls come from the whole dose curve; as a rule, active = well fitted curve in the direction sought with a large enough effect; inconclusive = small, poorly fitted or top-dose-only effect, or another doubt; inactive = no such curve, though single readings can be large; an effect the other way counts as inactive or inconclusive. % is set by controls: 0 for no effect and ±100 for the full control effect.

SMILES | ELG1 DNA repair | IL-1B inflam inh | TDP1 cell CPT | DT40 TDP1 no CPT | Giardia killer | TDP1 inh
Cc1onc(-c2ccccc2Cl)c1C(=O)OCC(=O)c1ccc2c(c1)OCCO2 | 13µM* | -20.9 | ? | 14.6µM* | -9.3 | 4.2%
CC(C)C1C(=O)O[C@@H]2CCN3CC=C(COC(=O)[C@](C)(O)[C@]1(C)O)[C@H]23 (stereo not given in full) | nt | nt | nt | nt | nt | 12.1%
N#CCc1ccccc1 | nt | nt | nt | nt | nt | 7.6%
Cc1ccccc1-n1c(O)c(/C=C2/C(c3ccccc3)=Nc3ccccc32)c(=O)[nH]c1=O | ? | ? | 4.61µM* | 4.61µM* | -7.4 | 8.1%
COc1cccc2c1C13CC[N+]4(CC5CC5)CO[C@]1(CCC(=O)C3)C4C2 | nt | nt | 2.5% | -12.4% | nt | 0.0%
COC(=O)C[C@](O)(CCCC(C)(C)O)C(=O)O[C@@H]1C(OC)=CC23CCCN2CCc2cc4c(cc2[C@H]13)OCO4 (stereo not given in full) | nt | nt | 0.0133µM* | 0.0094µM* | nt | nt
CCN(CC)C(=O)c1ccc(NC(=O)COc2ccc([N+](=O)[O-])cc2Cl)cc1 | -29.8% | -6.4 | ? | 20.6µM* | -2.4 | 4.5%
COc1cc(O)c2c(c1)/C=C/C[C@H](O)[C@H](O)C(=O)CCC[C@H](C)OC2=O | nt | -81.3* | ? | ? | nt | nt
CC(=O)O[C@@H]1/C=C/[C@](C)(O)C[C@@H](C)C/C=C/[C@H]2[C@@H]3O[C@]3(C)[C@@H](C)[C@H]3[C@H](Cc4ccccc4)NC(=O)[C@@]312 | nt | -0.4 | 0.517µM* | 0.461µM* | 12.4 | nt
COP(=S)(OC)Oc1ccc(S(N)(=O)=O)cc1 | nt | nt | -6.6% | -3.8% | nt | nt
O=C(Cc1ccc(Cl)c(Cl)c1)Nc1cccnc1 | -14.8% | -5.6 | -18.7% | ? | -19.2 | -2.1%
COCCCn1c(N)c(C(=O)OC(C)COC)c2nc3ccccc3nc21 (stereo not given) | ? | -20.2 | -8.5% | -17.2% | 1.8 | 7.1%
C[C@]12C=CC(=O)C=C1CC[C@@H]1[C@@H]2CC[C@@]2(C)[C@H]1CC[C@]2(C)O | nt | nt | ? | 18.8µM* | nt | 6.1%
NS(=O)(=O)c1ccc(CCNc2nn3c(-c4ccc(F)c(Cl)c4)cnc3s2)cc1 | nt | ? | 16.4µM* | 23.1µM* | nt | nt
COc1ccccc1N=c1scc(-c2ccc(S(=O)(=O)N3CCCC3)cc2)n1C | nt | nt | 5.17µM* | 2.91µM* | nt | 1.3%[12.3 µM]
CC(=O)c1cccc(-c2ccnc3c2CC(C(=O)NCCc2ccccc2)O3)c1 (stereo not given) | nt | 93.1 | 4.61µM* | 3.66µM* | nt | nt
C=CCc1cc(C)ccc1OCCCC(C(=O)OCC)C(=O)OCC | 1.4% | 1.1 | -26.2% | ? | 3.7 | -1.2%
O=P(Oc1ccccc1)(Oc1ccccc1)c1ccccc1 | -8.6% | -14.0 | ? | 16.4µM* | -25.4 | ?
CC(=O)OC12COC1CC(O)C1(C)C(=O)C(O)C3=C(C)C(O)CC(O)(C(OC(=O)c4ccccc4)C21)C3(C)C (stereo not given) | nt | 33.8 | 1.16µM* | 1.03µM* | 6.7 | nt
CCCCOP(=O)(OCCCC)C(O)c1ccc(Br)cc1 (stereo not given) | -7.6% | -3.6 | 23.1µM* | 18.4µM* | -7.7 | 5.6%
COc1ccccc1N1CCN(Cc2ccc(F)cc2)CC1 | 4.3% | 4.4 | -23.6% | -29.2% | 8.8 | 2.5%
CCC1(c2ccccc2)CCC(=O)NC1=O (stereo not given) | nt | nt | 3.7% | 1.0% | nt | 5.1%
O=c1[nH]c(=S)[nH]c(O)c1N=Nc1ccc(S(=O)(=O)N2CCOCC2)cc1 | ? | 14.8 | 16.9% | 23.0% | 3.8 | 20µM*
C#CC(C)(O)CC (stereo not given) | nt | nt | 19.0% | 22.5% | nt | 4.2%
CN1[C@@H]2CC[C@H]1CC(OC1c3ccccc3CCc3ccccc31)C2 (stereo not given in full) | -19.8% | ? | 8.2µM* | 2.59µM* | -7.5 | 3.0%[56.1 µM]
